In assay [1] the target is Sphingosine kinase 1 (Homo sapiens) (UniProt Q9NYA1). The following applies: at 1 µM.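 Note: mean SPHK1 inhibition value reported from the GSK PKIS kinase panel screen.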
The target in assay [2] is T1, Sphingosine kinase 2 (Homo sapiens) (UniProt Q9NRA0).
T1 sequence (whole entry): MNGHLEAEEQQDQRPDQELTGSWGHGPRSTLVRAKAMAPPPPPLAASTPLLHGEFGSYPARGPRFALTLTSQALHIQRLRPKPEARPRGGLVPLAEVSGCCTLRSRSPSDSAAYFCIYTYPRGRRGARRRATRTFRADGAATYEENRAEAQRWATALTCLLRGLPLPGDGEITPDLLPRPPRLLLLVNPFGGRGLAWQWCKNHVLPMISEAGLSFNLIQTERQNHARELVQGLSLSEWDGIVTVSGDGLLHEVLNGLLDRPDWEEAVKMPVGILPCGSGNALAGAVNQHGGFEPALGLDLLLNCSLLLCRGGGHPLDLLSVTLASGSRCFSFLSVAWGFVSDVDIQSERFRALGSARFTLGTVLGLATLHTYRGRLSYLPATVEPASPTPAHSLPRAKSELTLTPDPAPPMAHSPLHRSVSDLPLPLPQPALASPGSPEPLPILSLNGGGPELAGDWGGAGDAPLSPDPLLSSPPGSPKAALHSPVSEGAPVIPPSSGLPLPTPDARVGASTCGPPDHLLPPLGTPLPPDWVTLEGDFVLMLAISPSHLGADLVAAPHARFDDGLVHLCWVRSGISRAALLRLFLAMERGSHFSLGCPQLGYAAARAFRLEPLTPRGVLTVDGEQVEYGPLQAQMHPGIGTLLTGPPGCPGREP
The following applies: at 0.1 µM.

Assay [3] addresses T1, Sphingosine kinase 2 (Homo sapiens). The following applies: at 1 µM.
The target in assay [4] is Casein kinase II subunit alpha (Homo sapiens) (UniProt P68400). The following applies: at 0.1 µM.
Chain of Casein kinase II subunit alpha (Homo sapiens) (P68400 whole entry, looked up): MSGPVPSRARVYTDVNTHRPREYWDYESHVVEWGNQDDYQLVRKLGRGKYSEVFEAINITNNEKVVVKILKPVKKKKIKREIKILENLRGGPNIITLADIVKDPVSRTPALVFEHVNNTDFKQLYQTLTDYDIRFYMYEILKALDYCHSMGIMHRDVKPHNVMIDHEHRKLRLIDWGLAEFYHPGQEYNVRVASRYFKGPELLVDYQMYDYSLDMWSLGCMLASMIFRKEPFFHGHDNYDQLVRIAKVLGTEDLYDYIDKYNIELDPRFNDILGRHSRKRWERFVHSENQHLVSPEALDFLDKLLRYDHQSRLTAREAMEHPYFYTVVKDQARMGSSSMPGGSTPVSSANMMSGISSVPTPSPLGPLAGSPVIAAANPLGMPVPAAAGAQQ
The target is the same in assay [5]. The following applies: at 1 µM.
The target of assay [6] is T2, Inhibitor of nuclear factor kappa-B kinase subunit alpha (Homo sapiens) (UniProt O15111).
T2 sequence (whole entry): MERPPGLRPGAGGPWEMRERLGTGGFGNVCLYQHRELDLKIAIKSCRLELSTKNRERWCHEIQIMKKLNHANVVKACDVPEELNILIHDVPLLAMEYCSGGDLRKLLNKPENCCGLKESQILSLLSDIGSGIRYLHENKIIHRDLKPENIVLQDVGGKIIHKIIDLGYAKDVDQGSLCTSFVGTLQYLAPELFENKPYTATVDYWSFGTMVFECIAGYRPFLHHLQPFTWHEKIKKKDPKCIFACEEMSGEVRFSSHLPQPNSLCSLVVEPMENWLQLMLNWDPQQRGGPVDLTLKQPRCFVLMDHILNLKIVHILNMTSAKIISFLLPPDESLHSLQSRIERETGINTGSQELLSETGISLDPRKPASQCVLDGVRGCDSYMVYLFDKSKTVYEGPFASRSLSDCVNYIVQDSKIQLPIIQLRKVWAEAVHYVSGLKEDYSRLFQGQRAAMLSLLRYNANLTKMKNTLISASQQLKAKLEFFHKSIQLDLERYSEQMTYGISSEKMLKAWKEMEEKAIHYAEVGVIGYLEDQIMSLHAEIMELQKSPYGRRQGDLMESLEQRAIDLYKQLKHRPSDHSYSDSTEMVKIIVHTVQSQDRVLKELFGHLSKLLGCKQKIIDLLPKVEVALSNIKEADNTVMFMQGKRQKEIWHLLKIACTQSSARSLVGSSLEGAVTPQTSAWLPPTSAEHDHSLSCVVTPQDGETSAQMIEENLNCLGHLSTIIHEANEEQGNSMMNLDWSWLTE
The following applies: at 0.1 µM.

Assay [7] deals with T2, Inhibitor of nuclear factor kappa-B kinase subunit alpha (Homo sapiens). The following applies: at 1 µM.
Assay [8] concerns the target T3, Inhibitor of nuclear factor kappa-B kinase subunit beta (Homo sapiens) (UniProt O14920).
T3 sequence (whole entry): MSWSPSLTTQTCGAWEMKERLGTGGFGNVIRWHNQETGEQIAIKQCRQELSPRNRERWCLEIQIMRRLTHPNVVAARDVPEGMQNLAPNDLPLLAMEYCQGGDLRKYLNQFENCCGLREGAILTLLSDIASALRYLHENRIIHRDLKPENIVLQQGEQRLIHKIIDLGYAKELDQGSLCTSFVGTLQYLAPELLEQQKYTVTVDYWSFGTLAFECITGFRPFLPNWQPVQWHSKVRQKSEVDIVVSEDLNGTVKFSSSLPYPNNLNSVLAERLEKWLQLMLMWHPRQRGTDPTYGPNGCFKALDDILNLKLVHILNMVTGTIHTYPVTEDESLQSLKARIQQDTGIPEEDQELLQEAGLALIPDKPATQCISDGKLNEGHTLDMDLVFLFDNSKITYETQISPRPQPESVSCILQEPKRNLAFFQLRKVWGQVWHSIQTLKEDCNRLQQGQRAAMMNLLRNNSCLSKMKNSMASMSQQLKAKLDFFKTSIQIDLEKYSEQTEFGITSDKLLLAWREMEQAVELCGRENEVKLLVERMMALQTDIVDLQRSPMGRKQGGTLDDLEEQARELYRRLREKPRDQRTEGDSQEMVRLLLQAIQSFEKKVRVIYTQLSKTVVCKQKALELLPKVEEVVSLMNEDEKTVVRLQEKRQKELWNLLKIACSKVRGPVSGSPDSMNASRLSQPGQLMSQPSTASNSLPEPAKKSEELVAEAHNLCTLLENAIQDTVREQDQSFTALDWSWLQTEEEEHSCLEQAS
The following applies: at 0.1 µM.

The target in assay [9] is T3, Inhibitor of nuclear factor kappa-B kinase subunit beta (Homo sapiens). The following applies: at 1 µM.
In assay [10] the target is T4, Inhibitor of nuclear factor kappa-B kinase subunit epsilon (Homo sapiens) (UniProt Q14164).
T4 sequence (whole entry): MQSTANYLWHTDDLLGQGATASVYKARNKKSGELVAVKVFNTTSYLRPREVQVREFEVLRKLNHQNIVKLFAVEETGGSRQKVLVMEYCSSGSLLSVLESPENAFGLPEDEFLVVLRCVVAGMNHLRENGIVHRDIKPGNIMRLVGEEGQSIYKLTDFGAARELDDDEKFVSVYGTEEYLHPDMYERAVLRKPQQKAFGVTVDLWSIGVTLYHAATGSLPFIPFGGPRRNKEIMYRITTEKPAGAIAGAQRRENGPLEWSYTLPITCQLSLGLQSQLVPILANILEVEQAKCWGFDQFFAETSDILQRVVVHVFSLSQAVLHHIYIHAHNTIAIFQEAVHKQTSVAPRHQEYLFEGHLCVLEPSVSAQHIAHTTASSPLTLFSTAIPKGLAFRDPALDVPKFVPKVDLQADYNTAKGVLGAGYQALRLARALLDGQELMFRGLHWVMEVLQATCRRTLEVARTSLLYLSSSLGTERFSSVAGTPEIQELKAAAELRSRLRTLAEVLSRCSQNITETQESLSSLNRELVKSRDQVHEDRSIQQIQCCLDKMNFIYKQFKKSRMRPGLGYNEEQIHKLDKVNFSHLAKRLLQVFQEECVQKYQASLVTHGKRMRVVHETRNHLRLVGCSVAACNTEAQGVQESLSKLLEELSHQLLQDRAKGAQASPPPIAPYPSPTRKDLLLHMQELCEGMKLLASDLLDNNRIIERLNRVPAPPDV
The following applies: at 0.1 µM.

Assay [11] deals with T4, Inhibitor of nuclear factor kappa-B kinase subunit epsilon (Homo sapiens). The following applies: at 1 µM.
The target of assay [12] is T5, Serine/threonine-protein kinase Nek1 (Homo sapiens) (UniProt Q96PY6).
T5 sequence (whole entry): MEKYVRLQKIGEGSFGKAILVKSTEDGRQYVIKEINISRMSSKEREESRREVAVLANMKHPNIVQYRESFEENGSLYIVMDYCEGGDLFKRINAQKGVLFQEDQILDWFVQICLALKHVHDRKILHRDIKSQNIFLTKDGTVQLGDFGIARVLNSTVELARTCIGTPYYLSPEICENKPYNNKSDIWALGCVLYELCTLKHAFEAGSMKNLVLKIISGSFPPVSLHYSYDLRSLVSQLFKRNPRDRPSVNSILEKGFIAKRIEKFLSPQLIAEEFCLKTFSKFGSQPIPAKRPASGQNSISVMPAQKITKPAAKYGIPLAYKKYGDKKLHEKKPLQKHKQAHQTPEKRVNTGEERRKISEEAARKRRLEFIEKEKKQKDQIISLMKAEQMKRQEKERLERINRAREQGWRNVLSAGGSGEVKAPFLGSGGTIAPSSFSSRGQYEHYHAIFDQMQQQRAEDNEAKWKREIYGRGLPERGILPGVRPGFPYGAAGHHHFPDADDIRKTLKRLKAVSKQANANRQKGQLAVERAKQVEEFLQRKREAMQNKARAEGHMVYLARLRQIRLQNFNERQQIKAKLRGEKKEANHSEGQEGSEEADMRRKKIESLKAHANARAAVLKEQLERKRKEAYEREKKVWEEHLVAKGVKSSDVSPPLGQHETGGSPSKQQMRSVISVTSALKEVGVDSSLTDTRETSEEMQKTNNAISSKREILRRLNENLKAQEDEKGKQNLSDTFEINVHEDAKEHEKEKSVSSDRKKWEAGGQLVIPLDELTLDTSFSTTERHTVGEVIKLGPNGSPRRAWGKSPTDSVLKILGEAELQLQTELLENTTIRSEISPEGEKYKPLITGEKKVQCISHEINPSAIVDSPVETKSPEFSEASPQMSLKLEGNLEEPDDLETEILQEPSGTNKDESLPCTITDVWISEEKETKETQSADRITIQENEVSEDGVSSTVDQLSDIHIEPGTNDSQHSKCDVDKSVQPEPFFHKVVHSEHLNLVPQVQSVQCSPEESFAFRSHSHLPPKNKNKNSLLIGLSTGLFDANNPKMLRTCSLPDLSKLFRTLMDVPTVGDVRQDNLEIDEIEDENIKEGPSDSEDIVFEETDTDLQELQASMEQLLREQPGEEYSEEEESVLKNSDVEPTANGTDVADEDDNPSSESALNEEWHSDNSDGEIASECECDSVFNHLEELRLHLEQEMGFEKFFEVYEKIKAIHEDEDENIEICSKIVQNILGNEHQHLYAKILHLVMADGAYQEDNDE
The following applies: at 0.1 µM.

The target in assay [13] is T5, Serine/threonine-protein kinase Nek1 (Homo sapiens). The following applies: at 1 µM.
Assay [14] addresses T6, Serine/threonine-protein kinase Nek2 (Homo sapiens) (UniProt P51955).
T6 sequence (whole entry): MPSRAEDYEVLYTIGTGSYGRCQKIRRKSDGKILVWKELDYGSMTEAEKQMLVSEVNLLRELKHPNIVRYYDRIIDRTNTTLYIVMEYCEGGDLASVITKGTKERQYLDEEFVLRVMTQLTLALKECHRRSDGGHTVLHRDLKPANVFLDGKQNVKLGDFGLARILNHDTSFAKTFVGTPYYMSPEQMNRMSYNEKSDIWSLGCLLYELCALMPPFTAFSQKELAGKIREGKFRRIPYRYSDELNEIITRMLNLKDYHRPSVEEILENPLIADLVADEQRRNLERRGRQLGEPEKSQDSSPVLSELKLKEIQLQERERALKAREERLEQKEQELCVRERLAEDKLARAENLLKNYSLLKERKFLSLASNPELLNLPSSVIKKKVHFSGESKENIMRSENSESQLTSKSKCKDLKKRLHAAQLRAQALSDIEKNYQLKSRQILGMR
The following applies: at 0.1 µM.

The target in assay [15] is T6, Serine/threonine-protein kinase Nek2 (Homo sapiens). The following applies: at 1 µM.
Assay [16] concerns the target Serine/threonine-protein kinase Nek6 (Homo sapiens) (UniProt Q9HC98). The following applies: at 0.1 µM.
The target is the same in assay [17]. The following applies: at 1 µM.
Assay [18] concerns the target Serine/threonine-protein kinase Nek7 (Homo sapiens) (UniProt Q8TDX7). The following applies: at 0.1 µM.
Assay [19] shares this target. The following applies: at 1 µM.
In assay [20] the target is T7, Serine/threonine-protein kinase Nek9 (Homo sapiens) (UniProt Q8TD19).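 Note: reported value is the mean percent inhibition of NEK9.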
T7 sequence (whole entry): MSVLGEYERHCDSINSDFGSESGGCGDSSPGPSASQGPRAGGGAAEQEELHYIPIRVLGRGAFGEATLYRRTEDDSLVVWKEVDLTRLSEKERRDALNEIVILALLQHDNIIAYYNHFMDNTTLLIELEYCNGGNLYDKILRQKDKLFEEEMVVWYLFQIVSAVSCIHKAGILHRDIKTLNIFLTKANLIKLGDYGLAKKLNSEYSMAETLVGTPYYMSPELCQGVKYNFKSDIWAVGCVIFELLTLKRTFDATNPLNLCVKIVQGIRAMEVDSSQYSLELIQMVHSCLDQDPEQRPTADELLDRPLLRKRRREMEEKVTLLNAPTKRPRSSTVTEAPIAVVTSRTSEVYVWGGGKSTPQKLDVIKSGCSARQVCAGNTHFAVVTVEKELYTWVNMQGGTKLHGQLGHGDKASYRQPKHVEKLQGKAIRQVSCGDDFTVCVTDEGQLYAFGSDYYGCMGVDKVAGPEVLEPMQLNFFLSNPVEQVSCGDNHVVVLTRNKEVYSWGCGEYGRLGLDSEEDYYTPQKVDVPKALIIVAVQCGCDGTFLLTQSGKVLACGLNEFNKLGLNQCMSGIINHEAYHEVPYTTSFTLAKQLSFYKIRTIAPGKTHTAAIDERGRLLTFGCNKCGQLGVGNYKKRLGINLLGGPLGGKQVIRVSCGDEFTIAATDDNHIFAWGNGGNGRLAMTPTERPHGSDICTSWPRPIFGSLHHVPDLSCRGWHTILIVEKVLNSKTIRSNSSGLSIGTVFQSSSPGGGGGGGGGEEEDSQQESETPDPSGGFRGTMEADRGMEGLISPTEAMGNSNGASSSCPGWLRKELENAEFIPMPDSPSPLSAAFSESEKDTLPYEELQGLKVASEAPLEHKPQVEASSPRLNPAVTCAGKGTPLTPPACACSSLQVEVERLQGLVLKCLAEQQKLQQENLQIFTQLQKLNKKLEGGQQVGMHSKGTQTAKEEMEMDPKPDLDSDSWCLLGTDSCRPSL
The following applies: at 0.1 µM.

Chain of Serine/threonine-protein kinase Nek7 (Homo sapiens) (Q8TDX7 whole entry, looked up): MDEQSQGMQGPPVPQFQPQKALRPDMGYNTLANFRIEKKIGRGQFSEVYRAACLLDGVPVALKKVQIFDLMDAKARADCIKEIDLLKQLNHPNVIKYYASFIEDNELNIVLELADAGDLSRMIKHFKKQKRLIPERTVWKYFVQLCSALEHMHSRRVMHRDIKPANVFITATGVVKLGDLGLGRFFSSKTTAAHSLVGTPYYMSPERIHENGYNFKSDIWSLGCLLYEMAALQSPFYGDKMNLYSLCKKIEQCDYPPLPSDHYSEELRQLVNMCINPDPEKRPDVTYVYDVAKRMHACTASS
Chain of Serine/threonine-protein kinase Nek6 (Homo sapiens) (Q9HC98 whole entry): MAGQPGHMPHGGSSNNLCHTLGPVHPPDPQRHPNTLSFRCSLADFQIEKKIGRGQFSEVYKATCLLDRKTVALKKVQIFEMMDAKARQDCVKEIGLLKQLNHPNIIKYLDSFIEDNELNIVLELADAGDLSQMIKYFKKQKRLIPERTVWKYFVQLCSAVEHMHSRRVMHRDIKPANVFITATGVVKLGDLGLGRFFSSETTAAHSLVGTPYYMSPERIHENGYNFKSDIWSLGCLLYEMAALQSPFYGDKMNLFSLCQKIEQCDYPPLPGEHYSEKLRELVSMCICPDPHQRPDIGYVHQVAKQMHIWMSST
Chain of Sphingosine kinase 1 (Homo sapiens) (Q9NYA1 whole entry): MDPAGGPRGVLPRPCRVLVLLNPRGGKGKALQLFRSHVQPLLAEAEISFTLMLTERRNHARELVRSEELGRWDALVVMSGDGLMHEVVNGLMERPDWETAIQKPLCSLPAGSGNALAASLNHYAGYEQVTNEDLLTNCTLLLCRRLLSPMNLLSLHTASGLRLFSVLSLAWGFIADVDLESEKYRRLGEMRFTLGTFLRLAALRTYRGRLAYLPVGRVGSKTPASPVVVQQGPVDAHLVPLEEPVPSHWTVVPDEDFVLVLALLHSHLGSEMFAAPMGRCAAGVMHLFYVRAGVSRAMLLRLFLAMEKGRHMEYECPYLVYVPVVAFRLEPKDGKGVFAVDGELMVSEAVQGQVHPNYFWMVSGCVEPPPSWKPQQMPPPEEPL

Consider `Cn1c(-c2nonc2N)nc2cnccc21`, for which the inhibition was 3.87% in [1]; 2.29% in [2]; 0.16% in assay [3]; 1.78% in assay [4]; -1.25% in [5]; 1.72% in assay [6]. The inhibition is 7.51% in assay [7]; 5.29% in [8]; 1.73% in assay [9]; 6.16% in assay [10]; 6.44% in [11]; 1.82% in assay [12]. The inhibition in [13] was 3.22%; in [14], 4.27%; in assay [15], 3.27%; in assay [16] it was 3.89%; in [17], -0.49%; in assay [18] it was 3.76%. Besides, the inhibition in assay [19] came to 3.15%; in assay [20], 12.2%.

As a reminder, the inhibition is the drop in the measured response relative to a control, in per cent.
